Reference: PubChem BioAssay (EPA / NIEHS)
Values joined by “and” are separate entries in the source; they are usually repeats but may differ in a detail not shown here. Equal entries are not always repeated. Results filed as inconclusive are left out. Some structures have more than one record in an assay (separate samples or runs), and their calls can disagree. Active and inactive are the calls of the source. The calls were made as follows, unless noted: active = hit-call score of the fitted dose curve at least 0.9, where 1 is the maximum; inconclusive = response in the unintended direction; inactive = score below 0.9.

Columns and labels:
[1] = target: human Peroxisome Proliferator-activated Receptor alpha (PPARa), PPARA (gene 5465) (UniProt Q07869); experiment: ATG_PPARa_TRANS: Attagene TRANS-FACTORIAL HepG2 Assay for human Peroxisome Proliferator-activated Receptor alpha (PPARa) (AID 2283001);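 as to AC50: potency for gain of reporter signal over DMSO so agonist or activator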
In short: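 Measures transcriptional activity of an exogenous chimeric PPARa-Gal4 protein in transiently transfected HepG2 cells after 24 h dosing. Reporter mRNA quantified via RT-PCR and capillary electrophoresis; DMSO served as negative control.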

[2] = target: human Retinoic Acid Receptor beta (RARb), RARB (gene 5915) (UniProt P10826); experiment: ATG_RARb_TRANS: Attagene TRANS-FACTORIAL HepG2 Assay for human Retinoic Acid Receptor beta (AID 2283004)
In short: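 Fluorescent capillary-electrophoresis detection of GAL4-UAS reporter mRNA defines the endpoint, with induction over DMSO-treated wells scored as activity. Transiently transfected human hepatoma HepG2 cells expressing exogenous NR–Gal4 proteins are exposed to test chemicals for 24 h.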

[3] = target: Retinoic acid receptor alpha (Homo sapiens) (UniProt P10276); experiment: ATG_RARa_TRANS: Attagene TRANS-FACTORIAL HepG2 Assay for human Retinoic Acid Receptor alpha (RARa) (AID 2283005)
In short: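 HepG2 transiently transfected with multiplex GAL4-UAS reporter units including a human RARa–GAL4 chimera; 24 h compound exposure. Reporter mRNA quantified by RT-PCR, 6-FAM labeling and capillary electrophoresis; gain of signal versus DMSO.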

[4] = target: Peroxisome proliferator-activated receptor gamma (Homo sapiens) (UniProt P37231); experiment: ATG_PPARg_TRANS: Attagene TRANS-FACTORIAL HepG2 Assay for human Peroxisome Proliferator-activated Receptor-gamma (PPARg) (AID 2283007)
In short: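 Endpoint reflects upward reporter mRNA change versus DMSO controls. Setup: transiently transfected HepG2, GAL4-UAS reporters driven by chimeric NR-Gal4, 24 h incubation, RT-PCR with capillary electrophoresis read-out.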

[5] = target: human Retinoic Acid Receptor gamma (RARg), RARG (gene 5916) (UniProt P13631); experiment: ATG_RARg_TRANS: Attagene TRANS-FACTORIAL HepG2 Assay for human Retinoic Acid Receptor gamma (RARg) (AID 2283009)
In short: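 HepG2 cells transiently transfected with multiplexed reporter units expressing chimeric RARg-GAL4 and GAL4-UAS-driven reporters; 24 h compound exposure. Reporter mRNA quantified by RT-PCR with fluorescent labelling and capillary electrophoresis; gain-of-signal fitted relative to DMSO baseline.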

[6] = target: human RAR-related Orphan Receptor gamma (RORg), RORC (gene 6097) (UniProt P51449); experiment: ATG_RORg_TRANS: Attagene TRANS-FACTORIAL HepG2 Assay for human RAR-related Orphan Receptor gamma (RORg) (AID 2283011)
In short: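 Chimeric RORg-Gal4 transactivation in transfected HepG2; 24 h exposure; RT-PCR/capillary electrophoresis readout of reporter mRNA, DMSO baseline.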

[7] = target: Retinoic acid receptor RXR-alpha (Homo sapiens) (UniProt P19793); experiment: ATG_RXRa_TRANS: Attagene TRANS-FACTORIAL HepG2 Assay for human Retinoid X Receptor alpha (RXRa) (AID 2283012)
In short: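 HepG2 cells transiently transfected with multiplexed GAL4-UAS reporter units and chimeric NR-GAL4 fusions, dosed 24 h. Reporter mRNA measured by RT-PCR, FAM labelling, HpaI digestion and capillary electrophoresis; gain-of-signal fitted relative to DMSO baseline.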

[8] = target: human Retinoid X Receptor beta (RXRb), RXRB (gene 6257) (UniProt P28702); experiment: ATG_RXRb_TRANS: Attagene TRANS-FACTORIAL HepG2 Assay for human Retinoid X Receptor beta (RXRb) (AID 2283013)
In short: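 HepG2 cells transiently transfected with multiplexed reporter units driven by GAL4-UAS and exogenous chimeric NR-Gal4 proteins; treated 24 h. Reporter mRNA measured by RT-PCR, 6-FAM labelling and capillary electrophoresis; gain-of-signal fitted versus DMSO baseline.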

[9] = target: Nuclear receptor subfamily 1 group I member 2 (Homo sapiens) (UniProt O75469); experiment: ATG_PXR_TRANS: Attagene TRANS-FACTORIAL HepG2 Assay for human Pregnane X Receptor (PXR) (AID 2283008)
In short: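 Fluorescence intensity of FAM-labelled, HpaI-digested reporter amplicons, separated by capillary electrophoresis, quantifies induction. HepG2 cells with PXR-Gal4 trans-reporter system were exposed 24 h; DMSO defines baseline.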

[10] = target: human Thyroid Receptor alpha (THRa1), THRA (gene 7067) (UniProt P10827); experiment: ATG_THRa1_TRANS: Attagene TRANS-FACTORIAL HepG2 Assay for human Thyroid Receptor alpha (THRa1) (AID 2283014)
In short: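 Measured here is mRNA from a GAL4-UAS reporter in transfected HepG2 cells carrying a Gal4-fused receptor, 24 h post-dose. DMSO served as negative control and baseline.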

[11] = target: human Peroxisome Proliferator-activated Receptor delta (PPARd), PPARD (gene 5467) (UniProt Q03181); experiment: ATG_PPARd_TRANS: Attagene TRANS-FACTORIAL HepG2 Assay for human Peroxisome Proliferator-activated Receptor delta (PPARd) (AID 2283002)
In short: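 Fluorescence from capillary electrophoresis of labelled RT-PCR reporter fragments gives the signal; DMSO sets baseline. Cells: HepG2 transiently carrying GAL4-UAS reporter units plus chimeric nuclear receptor-Gal4 proteins, exposed to chemicals for 24 h.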

[12] = read-out: Intercellular Adhesion Molecule 1 (ICAM1), ICAM1 (gene 3383); experiment: BSK_3C_ICAM1: BioMAP Diversity Plus: 3C Assay for Intercellular Adhesion Molecule 1 (ICAM1) Biomarker Activity (AID 2283003; active = hit-call score of the fitted dose curve at least 0.9, where 1 is the maximum; inactive = score below 0.9); settings: primary human endothelial cells (HUVEC); actives raise or lower the signal
In short: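 Primary human umbilical vein endothelial cells in the BioMAP 3C system were exposed to chemicals for 24 h, then ICAM-1 was quantified by ELISA. Activity was fitted bidirectionally against the DMSO negative control baseline.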

[13] = BSK_3C_Proliferation: Cell Proliferation Assessment in the BioMAP Diversity Plus: 3C Assay (AID 2283006; active = hit-call score of the fitted dose curve at least 0.9, where 1 is the maximum; inactive = score below 0.9;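 as to AC50: potency may reflect either rise or fall in cell number versus DMSO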); settings: primary human endothelial cells (HUVEC)
In short: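 Human umbilical vein endothelial cells were grown sub-confluent and exposed to chemical for 48 h, then fixed with 10% TCA and stained with 0.1% sulforhodamine B; absorbance at 560 nm gave relative cell number, fitted bidirectionally against DMSO baseline.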

[14] = target: human RAR-related Orphan Receptor beta (RORb), RORB (gene 6096) (UniProt Q92753); experiment: ATG_RORb_TRANS: Attagene TRANS-FACTORIAL HepG2 Assay for human RAR-related Orphan Receptor beta (RORb) (AID 2283010)
In short: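 HepG2 cells were transiently transfected with multiplexed GAL4-UAS reporter units expressing chimeric nuclear receptor–GAL4 proteins, then dosed for 24 h. Reporter mRNA was quantified by RT-PCR with fluorescent labelling and capillary electrophoresis; gain of signal was fitted relative to DMSO.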

[15] = read-out: E-selectin (Homo sapiens) (UniProt P16581); experiment: BSK_3C_Eselectin: BioMAP Diversity Plus: 3C Assay for Eselectin Biomarker Activity (AID 2283015; active = hit-call score of the fitted dose curve at least 0.9, where 1 is the maximum; inactive = score below 0.9); settings: primary human endothelial cells (HUVEC); actives raise or lower the signal
In short: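 Endpoint derived by bidirectional fitting against DMSO vehicle; signal is ELISA-detected E-selectin from primary HUVEC at 24 h post-dosing, with parallel SRB staining (0.1% SRB, 560 nm) flagging cytotoxicity.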

[16] = read-out: Interleukin-1 alpha (IL1a), IL1A (gene 3552); experiment: BSK_BE3C_IL1a: BioMAP Diversity Plus: BE3C Assay for Interleukin-1 alpha (IL1a) Biomarker Activity (AID 2283016; active = hit-call score of the fitted dose curve at least 0.9, where 1 is the maximum; inactive = score below 0.9); settings: primary human bronchial epithelial cells; actives raise or lower the signal
In short: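 Human primary bronchial epithelial cells (BE3C system) were dosed with compound and IL-1a measured by ELISA 24 h later. Activity was fitted bidirectionally against DMSO baseline; cytotoxicity was tracked in parallel cultures by SRB total-protein staining.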

[17] = read-out: Monocyte Chemoattractant Protein-1 (MCP1), CCL2 (gene 6347); experiment: BSK_3C_MCP1: BioMAP Diversity Plus: 3C Assay for Monocyte Chemoattractant Protein-1 (MCP1) Biomarker Activity (AID 2283017; active = hit-call score of the fitted dose curve at least 0.9, where 1 is the maximum; inactive = score below 0.9); settings: primary human endothelial cells (HUVEC); actives raise or lower the signal
In short: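 Using human vascular primary endothelium, researchers measured MCP-1 by ELISA 24 h after treatment, with DMSO serving as negative control for bidirectional fitting.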

[18] = read-out: Monocyte Chemoattractant Protein-1 (MCP1), CCL2 (gene 6347); experiment: BSK_4H_MCP1: BioMAP Diversity Plus: 4H Assay for Monocyte Chemoattractant Protein-1 (MCP1) Biomarker Activity (AID 2283018; active = hit-call score of the fitted dose curve at least 0.9, where 1 is the maximum; inactive = score below 0.9); settings: primary human endothelial cells (HUVEC); actives raise or lower the signal
In short: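 Human umbilical vein endothelial cells (4H system) dosed with chemical; MCP-1 measured by ELISA 24 h after dosing. Bidirectional curve fitting against DMSO negative control as baseline; parallel SRB total-protein staining tracks overt cytotoxicity.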

[19] = read-out: Human Leukocyte Antigen - DR isotype (HLADR), HLA-DRA (gene 3122); experiment: BSK_3C_HLADR: BioMAP Diversity Plus: 3C Assay for Human Leukocyte Antigen - DR isotype (HLADR) Biomarker Activity (AID 2283019; active = hit-call score of the fitted dose curve at least 0.9, where 1 is the maximum; inactive = score below 0.9); settings: primary human endothelial cells (HUVEC); actives raise or lower the signal
In short: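 Compound added to primary HUVEC cultures, 24 h incubation, then HLA-DR determined by ELISA; endpoint derived by bidirectional fitting relative to DMSO negative control.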

Measured: AC50

Sequence of human Retinoic Acid Receptor beta (RARb), RARB (gene 5915) (P10826 whole entry, looked up, the tested form may be a part): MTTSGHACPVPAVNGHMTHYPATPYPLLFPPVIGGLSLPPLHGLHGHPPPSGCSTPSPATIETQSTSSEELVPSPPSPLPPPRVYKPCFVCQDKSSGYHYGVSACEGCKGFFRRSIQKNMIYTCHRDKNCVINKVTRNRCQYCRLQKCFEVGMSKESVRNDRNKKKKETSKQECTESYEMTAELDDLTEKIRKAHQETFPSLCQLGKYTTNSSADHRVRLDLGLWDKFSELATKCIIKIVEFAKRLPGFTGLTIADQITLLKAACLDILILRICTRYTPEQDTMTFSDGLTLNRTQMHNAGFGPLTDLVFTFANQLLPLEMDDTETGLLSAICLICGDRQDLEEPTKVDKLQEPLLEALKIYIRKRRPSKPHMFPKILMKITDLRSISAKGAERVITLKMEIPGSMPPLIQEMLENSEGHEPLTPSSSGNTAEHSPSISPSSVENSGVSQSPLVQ
Sequence of Retinoic acid receptor RXR-alpha (Homo sapiens) (P19793 whole entry, looked up, the tested form may be a part): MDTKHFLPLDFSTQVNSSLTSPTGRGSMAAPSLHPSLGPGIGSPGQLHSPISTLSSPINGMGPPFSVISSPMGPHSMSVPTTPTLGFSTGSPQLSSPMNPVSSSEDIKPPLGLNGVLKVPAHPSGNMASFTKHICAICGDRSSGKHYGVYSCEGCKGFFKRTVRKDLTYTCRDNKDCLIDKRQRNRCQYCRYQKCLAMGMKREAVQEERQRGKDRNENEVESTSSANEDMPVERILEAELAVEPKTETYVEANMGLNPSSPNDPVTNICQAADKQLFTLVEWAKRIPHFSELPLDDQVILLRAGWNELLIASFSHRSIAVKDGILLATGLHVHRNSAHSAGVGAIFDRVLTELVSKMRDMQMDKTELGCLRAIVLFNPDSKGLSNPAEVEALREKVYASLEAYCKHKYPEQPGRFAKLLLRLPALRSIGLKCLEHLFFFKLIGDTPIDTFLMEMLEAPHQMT
Sequence of E-selectin (Homo sapiens) (P16581 whole entry, looked up): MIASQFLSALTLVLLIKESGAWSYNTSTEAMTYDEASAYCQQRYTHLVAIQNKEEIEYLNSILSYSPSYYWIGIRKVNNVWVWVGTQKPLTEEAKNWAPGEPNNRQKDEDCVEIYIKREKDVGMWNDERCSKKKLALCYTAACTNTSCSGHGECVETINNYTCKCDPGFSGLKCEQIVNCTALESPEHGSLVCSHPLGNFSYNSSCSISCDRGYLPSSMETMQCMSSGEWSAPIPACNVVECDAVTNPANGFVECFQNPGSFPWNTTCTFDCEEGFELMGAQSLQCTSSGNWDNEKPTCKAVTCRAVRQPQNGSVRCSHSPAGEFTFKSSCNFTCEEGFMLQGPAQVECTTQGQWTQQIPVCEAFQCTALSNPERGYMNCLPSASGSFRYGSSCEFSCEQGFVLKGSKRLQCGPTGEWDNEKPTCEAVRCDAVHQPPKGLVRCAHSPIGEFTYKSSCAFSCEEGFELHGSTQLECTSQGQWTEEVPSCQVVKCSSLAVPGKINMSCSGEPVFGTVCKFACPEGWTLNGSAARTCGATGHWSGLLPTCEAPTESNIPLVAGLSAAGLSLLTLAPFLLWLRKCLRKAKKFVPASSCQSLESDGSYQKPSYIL
Sequence of Peroxisome proliferator-activated receptor gamma (Homo sapiens) (P37231 whole entry, looked up, the tested form may be a part): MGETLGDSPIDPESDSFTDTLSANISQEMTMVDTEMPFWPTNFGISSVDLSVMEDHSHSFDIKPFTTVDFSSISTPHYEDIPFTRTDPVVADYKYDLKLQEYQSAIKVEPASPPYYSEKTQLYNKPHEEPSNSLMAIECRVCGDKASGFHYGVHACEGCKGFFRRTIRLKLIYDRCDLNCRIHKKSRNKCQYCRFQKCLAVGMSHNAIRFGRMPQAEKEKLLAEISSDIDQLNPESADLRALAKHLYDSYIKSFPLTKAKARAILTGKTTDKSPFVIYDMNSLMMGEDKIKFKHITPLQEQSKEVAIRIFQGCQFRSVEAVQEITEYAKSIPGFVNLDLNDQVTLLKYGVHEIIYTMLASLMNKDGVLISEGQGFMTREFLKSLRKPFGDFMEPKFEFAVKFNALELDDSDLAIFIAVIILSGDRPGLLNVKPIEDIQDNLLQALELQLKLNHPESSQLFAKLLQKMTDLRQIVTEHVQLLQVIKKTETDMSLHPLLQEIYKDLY
Sequence of human Peroxisome Proliferator-activated Receptor delta (PPARd), PPARD (gene 5467) (Q03181 whole entry, looked up, the tested form may be a part): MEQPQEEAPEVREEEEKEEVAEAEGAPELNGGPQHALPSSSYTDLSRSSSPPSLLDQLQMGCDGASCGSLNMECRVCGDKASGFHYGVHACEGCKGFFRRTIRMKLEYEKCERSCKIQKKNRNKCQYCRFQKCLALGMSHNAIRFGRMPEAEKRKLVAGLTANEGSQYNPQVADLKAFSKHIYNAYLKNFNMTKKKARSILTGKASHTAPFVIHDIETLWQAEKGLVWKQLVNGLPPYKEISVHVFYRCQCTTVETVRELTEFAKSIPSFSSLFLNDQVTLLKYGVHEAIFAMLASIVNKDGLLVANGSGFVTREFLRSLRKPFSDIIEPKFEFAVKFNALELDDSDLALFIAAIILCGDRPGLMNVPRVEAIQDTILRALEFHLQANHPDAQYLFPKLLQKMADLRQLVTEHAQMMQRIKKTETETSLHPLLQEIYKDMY
Sequence of human Thyroid Receptor alpha (THRa1), THRA (gene 7067) (P10827 whole entry, looked up, the tested form may be a part): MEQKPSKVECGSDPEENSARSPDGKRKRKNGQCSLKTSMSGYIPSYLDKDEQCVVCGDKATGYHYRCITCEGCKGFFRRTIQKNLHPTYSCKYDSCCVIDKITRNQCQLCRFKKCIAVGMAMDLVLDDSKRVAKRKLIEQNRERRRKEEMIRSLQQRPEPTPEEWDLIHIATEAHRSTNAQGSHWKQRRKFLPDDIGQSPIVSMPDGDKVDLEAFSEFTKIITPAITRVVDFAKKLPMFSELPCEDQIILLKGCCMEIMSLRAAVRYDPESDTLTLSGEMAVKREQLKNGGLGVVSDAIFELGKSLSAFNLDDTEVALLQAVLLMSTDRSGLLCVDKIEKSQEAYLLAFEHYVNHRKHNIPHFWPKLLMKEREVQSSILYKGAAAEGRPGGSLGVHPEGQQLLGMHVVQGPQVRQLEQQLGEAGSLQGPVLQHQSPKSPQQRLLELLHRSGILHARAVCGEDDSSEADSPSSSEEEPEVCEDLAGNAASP
Sequence of human Retinoic Acid Receptor gamma (RARg), RARG (gene 5916) (P13631 whole entry, looked up, the tested form may be a part): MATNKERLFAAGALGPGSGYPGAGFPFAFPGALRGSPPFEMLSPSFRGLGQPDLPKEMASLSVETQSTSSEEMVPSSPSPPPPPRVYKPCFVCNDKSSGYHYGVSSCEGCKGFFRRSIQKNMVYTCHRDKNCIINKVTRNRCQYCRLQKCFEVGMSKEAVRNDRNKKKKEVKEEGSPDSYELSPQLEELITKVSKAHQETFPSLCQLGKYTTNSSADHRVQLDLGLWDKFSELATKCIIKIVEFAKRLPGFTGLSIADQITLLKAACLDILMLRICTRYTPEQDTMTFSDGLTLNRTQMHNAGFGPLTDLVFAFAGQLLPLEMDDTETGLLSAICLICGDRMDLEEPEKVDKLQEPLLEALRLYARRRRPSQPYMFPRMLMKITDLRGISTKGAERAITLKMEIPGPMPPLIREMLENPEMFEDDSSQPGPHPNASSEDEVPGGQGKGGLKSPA
Sequence of Retinoic acid receptor alpha (Homo sapiens) (P10276 whole entry, looked up, the tested form may be a part): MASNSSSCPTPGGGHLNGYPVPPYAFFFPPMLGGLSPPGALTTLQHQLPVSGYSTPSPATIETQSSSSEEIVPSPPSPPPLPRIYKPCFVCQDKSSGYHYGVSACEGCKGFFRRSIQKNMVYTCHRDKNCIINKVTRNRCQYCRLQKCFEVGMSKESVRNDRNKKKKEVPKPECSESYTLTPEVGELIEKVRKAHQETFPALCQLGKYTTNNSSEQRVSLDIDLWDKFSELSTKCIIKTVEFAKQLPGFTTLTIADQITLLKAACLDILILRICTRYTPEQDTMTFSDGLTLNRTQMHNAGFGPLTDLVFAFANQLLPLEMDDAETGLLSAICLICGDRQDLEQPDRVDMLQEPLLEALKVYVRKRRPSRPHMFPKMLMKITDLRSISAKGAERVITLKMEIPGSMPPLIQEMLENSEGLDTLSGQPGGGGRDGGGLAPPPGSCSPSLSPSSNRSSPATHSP
Sequence of human Peroxisome Proliferator-activated Receptor alpha (PPARa), PPARA (gene 5465) (Q07869 whole entry, looked up, the tested form may be a part): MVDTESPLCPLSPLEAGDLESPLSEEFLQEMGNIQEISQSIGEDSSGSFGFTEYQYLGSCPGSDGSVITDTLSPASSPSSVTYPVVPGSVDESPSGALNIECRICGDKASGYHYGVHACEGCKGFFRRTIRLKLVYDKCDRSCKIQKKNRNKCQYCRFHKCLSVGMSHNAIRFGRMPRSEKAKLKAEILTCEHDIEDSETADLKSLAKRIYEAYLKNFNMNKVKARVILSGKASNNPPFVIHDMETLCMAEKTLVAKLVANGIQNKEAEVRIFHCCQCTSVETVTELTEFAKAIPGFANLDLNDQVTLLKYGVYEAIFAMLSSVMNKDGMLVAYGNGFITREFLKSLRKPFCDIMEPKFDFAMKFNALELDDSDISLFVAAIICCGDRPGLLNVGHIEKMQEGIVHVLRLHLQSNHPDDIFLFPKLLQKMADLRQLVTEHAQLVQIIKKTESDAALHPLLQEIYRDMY
Sequence of human RAR-related Orphan Receptor beta (RORb), RORB (gene 6096) (Q92753 whole entry, looked up, the tested form may be a part): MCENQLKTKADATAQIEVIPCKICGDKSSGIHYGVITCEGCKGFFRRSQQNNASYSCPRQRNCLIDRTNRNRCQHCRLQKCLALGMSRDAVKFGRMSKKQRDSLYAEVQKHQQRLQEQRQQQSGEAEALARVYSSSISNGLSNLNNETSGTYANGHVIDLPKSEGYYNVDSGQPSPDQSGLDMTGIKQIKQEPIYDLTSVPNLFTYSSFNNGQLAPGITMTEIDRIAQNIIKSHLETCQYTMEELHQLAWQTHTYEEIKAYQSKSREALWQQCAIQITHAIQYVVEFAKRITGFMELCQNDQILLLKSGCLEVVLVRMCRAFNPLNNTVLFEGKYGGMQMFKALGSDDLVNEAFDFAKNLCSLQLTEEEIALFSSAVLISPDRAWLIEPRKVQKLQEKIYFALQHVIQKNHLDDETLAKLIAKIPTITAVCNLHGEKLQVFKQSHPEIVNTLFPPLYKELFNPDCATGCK

CCc1cccc(C)c1N
inactive: [1] | [2] | [3] | [4] | [5] | [6] | [7] | [8]

O=C(Nc1ccccc1)c1cc(Cl)ccc1O
active: [4] 13 µM
inactive: [1] | [2] | [3] | [9] | [5] | [7] | [8] | [10]

C1CCSC1
inactive: [1] | [11] | [4] | [8] | [10]

COC(=O)c1ccccc1C
inactive: [1] | [11] | [4] | [6] | [10]

CC(c1cc(C(C)(C)C)cc(C(C)(C)C)c1O)c1cc(C(C)(C)C)cc(C(C)(C)C)c1O
active: [13] 5.09 µM | [9] 0.0816 µM | [8] 1.83 µM | [15] 1.21 µM
not listed: [4] | [5] | [6] | [11]
inactive: all other assays above

CCCCCCOC(=O)CCCCC(=O)OCCCCCC
active: [8] 54.2 µM
not listed: [6] | [11]
inactive: all other assays above

CC1(C)CC(O)CC(C)(C)N1[O]
active: [15] 0.0621 µM
inactive: [1] | [12] | [13] | [4] | [6] | [7] | [16] | [17] | [18] | [19]

C=CCCCCCCCCC=O
active: [4] 61.7 µM | [8] 105 µM
not listed: [2] | [3] | [5] | [10] | [11]
inactive: all other assays above

CCOC(=O)OC(=O)OCC
inactive: [1] | [11] | [9] | [5] | [10]

CC(C)c1cccc(C(C)C)c1N
active: [8] 71.2 µM | [19] 38.2 µM
not listed: [2] | [4] | [10] | [11]
inactive: all other assays above

c1ccc2c(c1)[nH]c1ccccc12
inactive: [1] | [12] | [13] | [4] | [5] | [14] | [7] | [8] | [10] | [15] | [16] | [17] | [18] | [19]
active: [13] 9.38 µM

CCOC(=O)C1=NN(c2ccc(Cl)cc2Cl)C(C)(C(=O)OCC)C1 (stereo not drawn)
active: [4] 87.1 µM | [9] 10.1 µM | [18] 20 µM
not listed: [3] | [7] | [8] | [11] | [14]
inactive: all other assays above

CC(=O)C(C)C
inactive: [1] | [2] | [3] | [4] | [9] | [5] | [14]

O=S(=O)(O)c1ccc(N=Nc2c(O)ccc3ccccc23)cc1
inactive: [1] | [2] | [3] | [4] | [5] | [6] | [8]

CN(C)c1ccc2nc3ccc(=[N+](C)C)cc-3sc2c1
active: [4] 12.1 µM | [9] 10.3 µM
inactive: [1] | [2] | [3] | [5] | [14] | [6] | [7] | [10]

Fc1ccc(Br)cc1
active: [8] 156 µM
not listed: [4] | [10] | [11] | [14]
inactive: all other assays above

COc1ccc(C(=O)/C(Br)=C\C(=O)O)cc1
active: [12] 32.2 µM and 33.3 µM | [13] 6.82 µM and 20 µM | [9] 6.78 µM | [15] 15.2 µM and 20 µM | [16] 25.5 µM and 15.9 µM | [17] 28.8 µM and 30.2 µM | [18] 16.6 µM and 29.4 µM | [19] 12.4 µM and 20 µM
inactive: [1] | [5] | [6] | [8] | [10]

CCCCCCCCCCCC(=O)N(C)CC(=O)O
active: [1] 7.45 µM | [13] 15.2 µM | [4] 13.1 µM
inactive: [12] | [3] | [13] | [6] | [15] | [16] | [17] | [18] | [19]

CCCCCCCCCCCC(C)=O
inactive: [1] | [2] | [3] | [9] | [5] | [14] | [6] | [7]
active: [12] 32.5 µM | [13] 20 µM | [4] 51 µM | [8] 25.9 µM | [15] 33.7 µM | [16] 20 µM | [17] 31.3 µM | [18] 29.8 µM | [19] 32.5 µM

O=C1CCCCC1C1CCCCC1 (stereo not drawn)
active: [9] 41.2 µM
inactive: [1] | [2] | [3] | [4] | [5] | [14] | [7] | [8]
